Measurements from PubChem BioAssay (EPA / NIEHS).
Where a structure was tested more than once in an assay, its records may differ in their call. The source made the active and inactive calls. The calls were made as follows: active = hit-call score of the fitted dose curve at least 0.9, where 1 is the maximum; inactive = score below 0.9.

What was measured:
[1] = ATG_EGR_CIS: Attagene CIS-FACTORIAL HepG2 Assay for human Early Growth Response 1 (EGR1) (AID 2282938); conditions: HepG2 Attagene CIS-FACTORIAL EGR reporter mRNA; actives raise or lower the signal
In short: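 Endogenous TF activity in HepG2 liver cells was gauged through cis-promoter reporter constructs transiently transfected. After 24 h dosing, reporter mRNA was quantified by RT-PCR and capillary electrophoresis, and curves fitted in both directions versus DMSO.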

[2] = ATG_M_19_CIS: Attagene CIS-FACTORIAL HepG2 Assay for M19 Transcription Factor (Internal Marker) (AID 2282939); conditions: HepG2 Attagene CIS-FACTORIAL M19 internal marker reporter; actives raise or lower the signal
In short: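 HepG2 cells transiently transfected with cis-regulated multiple reporter transcription units were dosed for 24 h; reporter mRNA was quantified by RT-PCR, 6-FAM primer-extension labelling, HpaI digestion and capillary electrophoresis, with bidirectional fitting against DMSO baseline.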

[3] = ATG_ERE_CIS: Attagene CIS-FACTORIAL HepG2 Assay for Estrogen Response Element (ERE) (AID 2282940); conditions: HepG2 ERE cis-reporter, Attagene RNA transcript; actives raise or lower the signal
In short: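 HepG2 cells transiently transfected with cis-promoter-driven multiplexed reporter transcription units report endogenous TF activity. After 24 h compound exposure, reporter mRNA is quantified by RT-PCR with capillary electrophoresis fluorescence; bidirectional fitting versus DMSO baseline.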

[4] = ATG_Ets_CIS: Attagene CIS-FACTORIAL HepG2 Assay for human Erythroblast Transformation Specific (ETS) (AID 2282941); conditions: HepG2 ETS cis-reporter transcription; AC50: actives raise or lower the signal unless noted; outcome: actives raise or lower the signal unless noted
In short: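 Endogenous transcription factor activity read as reporter mRNA via RT-PCR and capillary electrophoresis, with gain or loss fitted bidirectionally against DMSO. Human HepG2 liver cells, transiently transfected CIS reporter constructs, 24 h exposure.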

[5] = target: Hepatocyte nuclear factor 3-beta (Homo sapiens) (UniProt Q9Y261); test: ATG_FoxA2_CIS: Attagene CIS-FACTORIAL HepG2 Assay for human Forkhead box A2 (FOXA2) (AID 2282942); conditions: HepG2 cis-reporter transcription factor activity, 24 h; actives raise or lower the signal
Chain of Hepatocyte nuclear factor 3-beta (Homo sapiens) (Q9Y261 whole entry, looked up): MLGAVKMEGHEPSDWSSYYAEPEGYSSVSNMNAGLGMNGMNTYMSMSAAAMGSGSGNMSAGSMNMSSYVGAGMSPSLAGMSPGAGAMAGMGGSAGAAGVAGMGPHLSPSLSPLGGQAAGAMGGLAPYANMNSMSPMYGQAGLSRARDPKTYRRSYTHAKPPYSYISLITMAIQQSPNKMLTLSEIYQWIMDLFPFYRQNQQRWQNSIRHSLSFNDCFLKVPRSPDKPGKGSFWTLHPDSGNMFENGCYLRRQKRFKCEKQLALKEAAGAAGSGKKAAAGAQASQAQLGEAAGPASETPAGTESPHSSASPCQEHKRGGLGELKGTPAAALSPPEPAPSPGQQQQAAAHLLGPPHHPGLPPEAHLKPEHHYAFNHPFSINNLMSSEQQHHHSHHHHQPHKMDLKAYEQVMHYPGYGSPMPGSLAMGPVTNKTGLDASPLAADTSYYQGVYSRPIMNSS
In short: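 Endogenous transcription factor activity was read in HepG2 cells carrying transiently transfected cis-promoter reporter units. After 24 h dosing, reporter mRNA was quantified by RT-PCR and capillary electrophoresis, and values fitted bidirectionally versus DMSO.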

[6] = ATG_GATA_CIS: Attagene CIS-FACTORIAL HepG2 Assay for human GATA Binding Protein (AID 2282944); conditions: HepG2 GATA cis-element reporter, Attagene multiplex mRNA; actives raise or lower the signal
In short: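 HepG2 cells transiently transfected with multiplexed cis-element reporter units reflecting endogenous transcription factor activity; reporter mRNA measured after 24 h dosing by RT-PCR, 6-FAM labeling, HpaI digestion and capillary electrophoresis. Bidirectional fitting versus DMSO baseline.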

[7] = ATG_GLI_CIS: Attagene CIS-FACTORIAL HepG2 Assay for human Zinc Finger Protein GLI1 (AID 2282945); conditions: HepG2, Attagene cis-factorial reporter mRNA, GLI element; actives raise or lower the signal
In short: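 Bidirectional curve fits relative to DMSO, using reporter mRNA levels from RT-PCR plus capillary electrophoresis. Cells were HepG2 transiently carrying cis-regulated reporter constructs, harvested 24 h after dosing.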

[8] = target: Bile acid receptor (Homo sapiens) (UniProt Q96RI1); test: ATG_IR1_CIS: Attagene CIS-FACTORIAL HepG2 Assay for human Nuclear Receptor Subfamily 1 Group H Member 4 (NR1H4), IR1 submotif (AID 2282946); conditions: IR1 reporter transcription, actives raise or lower the signal
Chain of Bile acid receptor (Homo sapiens) (Q96RI1 whole entry, looked up): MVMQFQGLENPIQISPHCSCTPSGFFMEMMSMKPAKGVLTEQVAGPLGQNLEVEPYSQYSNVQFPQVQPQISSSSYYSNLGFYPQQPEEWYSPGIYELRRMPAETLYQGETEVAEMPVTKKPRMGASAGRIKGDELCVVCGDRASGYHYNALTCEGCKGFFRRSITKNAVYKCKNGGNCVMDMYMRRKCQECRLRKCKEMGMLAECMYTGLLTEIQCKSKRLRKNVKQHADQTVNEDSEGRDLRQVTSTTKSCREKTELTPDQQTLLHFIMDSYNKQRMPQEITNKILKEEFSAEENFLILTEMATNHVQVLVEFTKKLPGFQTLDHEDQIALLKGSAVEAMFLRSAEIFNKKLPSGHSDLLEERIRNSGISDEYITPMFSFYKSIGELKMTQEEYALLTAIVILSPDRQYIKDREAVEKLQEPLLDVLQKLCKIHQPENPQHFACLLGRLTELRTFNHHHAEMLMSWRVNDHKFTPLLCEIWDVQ
In short: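 HepG2 cells transiently transfected with multiplexed cis-element reporter units read endogenous transcription factor activity. After 24 h compound exposure, reporter mRNA was quantified by RT-PCR, fluorescent labelling, HpaI digestion and capillary electrophoresis; bidirectional fitting versus DMSO baseline.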

[9] = ATG_GRE_CIS: Attagene CIS-FACTORIAL HepG2 Assay for human Glucocorticoid Response Elements (GRE) (AID 2282947); conditions: HepG2 GRE cis-reporter, Attagene multiplex mRNA; AC50: actives raise or lower the signal unless noted; outcome: actives raise or lower the signal unless noted
In short: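 Multiplexed cis-reporter mRNA induction, HepG2, 24 h post-dose. RT-PCR, FAM-labelled, HpaI-digested amplicons by CE. Bidirectional fit vs DMSO.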

[10] = ATG_ISRE_CIS: Attagene CIS-FACTORIAL HepG2 Assay for human Interferon Regulatory Factor 1 (IRF1) binding to an Interferon-Stimulated Response Element (ISRE) (AID 2282948); conditions: HepG2 ISRE cis-reporter (Attagene), mRNA transcription readout; actives raise or lower the signal
In short: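 Endogenous transcription factor activity read as reporter transcript abundance via RT-PCR and capillary electrophoresis. HepG2 cells transiently transfected, 24 h chemical exposure. Gain or loss fitted against DMSO baseline.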

[11] = ATG_M_32_CIS: Attagene CIS-FACTORIAL HepG2 Assay for M32 Transcription Factor (Internal Marker) (AID 2282949); conditions: HepG2 Attagene cis-factorial M32 reporter, mRNA; actives raise or lower the signal;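 also: background control marker of the multiplexed CIS panel rather than a real target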
In short: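 Transient MRTU transfection of HepG2; 24 h compound treatment; TriZol RNA, oligo(dT) RT, reporter PCR, 6-FAM primer extension, HpaI cut, CE. Gain/loss of signal vs DMSO.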

[12] = ATG_M_06_CIS: Attagene CIS-FACTORIAL HepG2 Assay for M06 Transcription Factor (Internal Marker) (AID 2282950); conditions: HepG2 Attagene CIS-FACTORIAL M06 internal marker reporter; actives raise or lower the signal
In short: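 HepG2 cells transiently transfected with cis-regulated multiple reporter transcription units were exposed to chemical for 24 h; reporter mRNA was quantified by RT-PCR, 6-FAM primer labelling, HpaI digestion and capillary electrophoresis, fitted bidirectionally against DMSO.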

[13] = target: Hypoxia-inducible factor 1-alpha (Homo sapiens) (UniProt Q16665); test: ATG_HIF1a_CIS: Attagene CIS-FACTORIAL HepG2 Assay for human Hypoxia Inducible Factor 1 (HIF1A) (AID 2282951); conditions: HepG2 Attagene cis-factorial HIF1a reporter transcription; actives raise or lower the signal
Chain of Hypoxia-inducible factor 1-alpha (Homo sapiens) (Q16665 whole entry, looked up): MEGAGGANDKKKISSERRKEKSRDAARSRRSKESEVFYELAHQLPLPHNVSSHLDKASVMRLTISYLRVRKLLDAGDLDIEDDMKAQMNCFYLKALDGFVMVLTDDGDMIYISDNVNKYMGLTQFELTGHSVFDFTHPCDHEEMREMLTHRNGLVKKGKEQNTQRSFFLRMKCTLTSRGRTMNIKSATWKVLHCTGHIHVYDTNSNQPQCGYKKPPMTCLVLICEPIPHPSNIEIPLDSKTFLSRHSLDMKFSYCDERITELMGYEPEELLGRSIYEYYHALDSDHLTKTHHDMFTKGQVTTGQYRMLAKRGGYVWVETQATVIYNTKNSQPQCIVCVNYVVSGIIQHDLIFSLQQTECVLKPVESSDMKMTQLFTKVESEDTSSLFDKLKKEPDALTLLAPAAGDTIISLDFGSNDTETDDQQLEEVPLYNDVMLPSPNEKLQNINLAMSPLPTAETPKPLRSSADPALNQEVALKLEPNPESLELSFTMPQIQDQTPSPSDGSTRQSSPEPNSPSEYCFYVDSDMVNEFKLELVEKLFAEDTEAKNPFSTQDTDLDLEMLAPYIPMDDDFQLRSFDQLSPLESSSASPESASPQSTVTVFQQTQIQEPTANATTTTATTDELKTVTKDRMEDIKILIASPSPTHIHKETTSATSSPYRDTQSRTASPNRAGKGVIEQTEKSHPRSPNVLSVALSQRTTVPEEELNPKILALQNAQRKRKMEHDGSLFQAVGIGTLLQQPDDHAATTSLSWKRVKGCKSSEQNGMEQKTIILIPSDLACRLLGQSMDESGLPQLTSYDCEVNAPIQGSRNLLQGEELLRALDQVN
In short: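 Measures endogenous transcription-factor activity through cis-regulated reporter mRNA in HepG2. Cells dosed 24 h; transcripts quantified by RT-PCR with 6-FAM-labelled products separated by capillary electrophoresis; DMSO serves as negative control.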

[14] = target: Hepatocyte nuclear factor 6 (Homo sapiens) (UniProt Q9UBC0); test: ATG_HNF6_CIS: Attagene CIS-FACTORIAL HepG2 Assay for human Hepatocyte Nuclear Factor 6 (HNF6) (AID 2282952); conditions: HepG2 Attagene cis-factorial HNF6 reporter transcription; actives raise or lower the signal
Chain of Hepatocyte nuclear factor 6 (Homo sapiens) (Q9UBC0 whole entry, looked up, the tested form may be a part): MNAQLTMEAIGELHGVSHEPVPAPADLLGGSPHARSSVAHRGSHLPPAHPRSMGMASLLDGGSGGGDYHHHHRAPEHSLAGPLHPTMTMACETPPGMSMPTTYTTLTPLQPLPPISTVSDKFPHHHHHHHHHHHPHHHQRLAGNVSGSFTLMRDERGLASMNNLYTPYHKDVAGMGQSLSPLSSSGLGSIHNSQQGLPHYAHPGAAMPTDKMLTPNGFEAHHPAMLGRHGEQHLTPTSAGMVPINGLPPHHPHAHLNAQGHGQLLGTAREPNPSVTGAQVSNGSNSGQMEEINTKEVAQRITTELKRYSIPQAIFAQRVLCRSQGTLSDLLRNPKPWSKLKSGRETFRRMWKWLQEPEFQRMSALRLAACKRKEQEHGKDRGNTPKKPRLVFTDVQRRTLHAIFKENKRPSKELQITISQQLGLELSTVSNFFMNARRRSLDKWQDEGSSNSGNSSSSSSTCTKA
In short: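 Twenty-four-hour chemical treatment of reporter-transfected HepG2 cells precedes RNA isolation, DNase-treated reverse transcription and PCR of reporter sequences. Labelled fragments are sized by capillary electrophoresis and fitted bidirectionally versus DMSO.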

[15] = ATG_MRE_CIS: Attagene CIS-FACTORIAL HepG2 Assay for human Metal Responsive Element (MRE) (AID 2282954); conditions: HepG2 MRE cis-reporter transcription, Attagene multiplex; actives raise or lower the signal
In short: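 Multiplexed cis-reporter assay in human HepG2 liver cells, 24 h incubation with test chemical. Reporter transcripts measured by RT-PCR and capillary electrophoresis; values from bidirectional curve fitting versus DMSO.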

[16] = ATG_PBREM_CIS: Attagene CIS-FACTORIAL HepG2 Assay for human Phenobarbital-responsive Enhancer Module (PBREM) (AID 2282955); conditions: HepG2 PBREM cis-reporter, Attagene multiplexed transcription; actives raise or lower the signal
In short: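 Fluorescence of labelled reporter cDNA fragments, resolved by capillary electrophoresis, gives mRNA induction in transfected HepG2 cells treated for 24 h; DMSO serves as negative control and baseline.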

[17] = target: Paired box protein Pax-6 (Homo sapiens) (UniProt P26367); test: ATG_Pax6_CIS: Attagene CIS-FACTORIAL HepG2 Assay for human Paired Box 6 (PAX6) (AID 2282956); conditions: HepG2 CIS-FACTORIAL PAX6 reporter transcription, RNA readout; actives raise or lower the signal
Chain of Paired box protein Pax-6 (Homo sapiens) (P26367 whole entry, looked up): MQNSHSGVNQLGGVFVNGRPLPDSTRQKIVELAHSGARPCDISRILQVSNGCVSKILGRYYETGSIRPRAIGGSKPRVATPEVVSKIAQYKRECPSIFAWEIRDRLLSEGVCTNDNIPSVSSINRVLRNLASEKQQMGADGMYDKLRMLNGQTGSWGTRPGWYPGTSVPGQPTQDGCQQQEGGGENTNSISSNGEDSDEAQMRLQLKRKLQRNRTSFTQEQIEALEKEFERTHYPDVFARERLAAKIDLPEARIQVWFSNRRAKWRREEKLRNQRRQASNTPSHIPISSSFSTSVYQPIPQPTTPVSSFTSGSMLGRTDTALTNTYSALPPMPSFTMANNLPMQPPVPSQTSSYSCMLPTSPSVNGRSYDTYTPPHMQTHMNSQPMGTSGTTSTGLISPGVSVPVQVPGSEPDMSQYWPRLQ
In short: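 Read-out is reporter transcript level, measured by RT-PCR with fluorescent primer extension and capillary electrophoresis after 24 h dosing of transfected HepG2 cells. Activity in either direction fitted relative to DMSO control.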

[18] = ATG_PXRE_CIS: Attagene CIS-FACTORIAL HepG2 Assay for human Pregnane X Receptor Element (PXRE) (AID 2282957); conditions: HepG2 Attagene CIS-FACTORIAL PXRE reporter, mRNA; actives raise or lower the signal
In short: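 Bidirectional activity, baselined to DMSO, derived from reporter mRNA fluorescence (RT-PCR plus capillary electrophoresis) in HepG2 cells bearing cis-promoter reporter units, 24 h exposure.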

[19] = target: Heat shock factor protein 1 (Homo sapiens) (UniProt Q00613); test: ATG_HSE_CIS: Attagene CIS-FACTORIAL HepG2 Assay for human Heat Shock Transcription Factor 1 (HSE) (AID 2282953); conditions: HepG2 HSE cis-reporter, Attagene RNA transcription; actives raise or lower the signal
Chain of Heat shock factor protein 1 (Homo sapiens) (Q00613 whole entry, looked up): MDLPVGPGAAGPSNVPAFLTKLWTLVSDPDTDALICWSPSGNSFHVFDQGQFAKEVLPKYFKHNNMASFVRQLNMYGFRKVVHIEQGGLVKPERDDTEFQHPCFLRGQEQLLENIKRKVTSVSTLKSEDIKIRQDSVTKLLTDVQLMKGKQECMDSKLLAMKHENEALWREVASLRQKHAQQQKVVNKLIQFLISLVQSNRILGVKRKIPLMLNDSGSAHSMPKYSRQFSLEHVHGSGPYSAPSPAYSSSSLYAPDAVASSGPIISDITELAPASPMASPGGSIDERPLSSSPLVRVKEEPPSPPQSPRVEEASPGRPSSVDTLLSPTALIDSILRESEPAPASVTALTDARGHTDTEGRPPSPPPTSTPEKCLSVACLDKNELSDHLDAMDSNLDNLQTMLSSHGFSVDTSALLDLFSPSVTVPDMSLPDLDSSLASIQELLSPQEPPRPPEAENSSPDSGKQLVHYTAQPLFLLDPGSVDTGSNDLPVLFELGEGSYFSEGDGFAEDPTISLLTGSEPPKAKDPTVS
In short: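 HepG2 cells transiently transfected with multiple reporter transcription units under cis-regulatory promoter control, measuring endogenous transcription factor activity. After 24 h chemical exposure, reporter mRNA quantified by RT-PCR, fluorescent labelling, HpaI digestion and capillary electrophoresis; bidirectional fit versus DMSO.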

[20] = ATG_FoxO_CIS: Attagene CIS-FACTORIAL HepG2 Assay for human Forkhead box O (FoxO) (AID 2282943); conditions: HepG2 Attagene cis-reporter, FoxO element, mRNA; actives raise or lower the signal
In short: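 Human hepatoma HepG2 cells carry transiently introduced reporter transcription units controlled by cis promoter elements. Chemical treatment lasted 24 h, and mRNA signal was compared with DMSO.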

Measured: AC50

Clc1ccc2c(Cl)ccnc2c1
not listed: [19] | [20]
inactive: all other assays above

NNc1nc(-c2ccc([N+](=O)[O-])cc2)cs1
active: [19] 51.3 µM
not listed: [20]
inactive: all other assays above

OCCN1CN(CCO)CN(CCO)C1
active: [1] 173 µM | [10] 159 µM | [15] 165 µM | [17] 173 µM | [18] 30 µM
not listed: [7] | [19]
inactive: all other assays above

NCCN
active: [18] 164 µM
inactive: [1] | [2] | [3] | [4] | [5] | [6] | [7] | [10] | [11] | [12] | [13] | [14] | [19] | [15] | [17] | [18]

Oc1cc2ccccc2cc1O
active: [3] 100 µM
not listed: [7] | [8] | [16]
inactive: all other assays above

O=C(O)CN(CCCN(CC(=O)O)CC(=O)O)CC(=O)O
active: [1] 6.32 µM
not listed: [20]
inactive: all other assays above

CN(C)CCOC(c1ccccc1)c1ccccc1
active: [10] 100 µM | [18] 151 µM
not listed: [8] | [13] | [14] | [16] | [20]
inactive: all other assays above
